# HIV TAR-Tat: TAR RNA-Tat peptide displacers, HIV-1, primary screen, biochemical, FRET, FAM/TAMRA-labeled Tat; HIV-1 TAR RNA, Tat peptide displacement FRET; active compounds read high; z-score (concentration not given with the values); actives 0.6% (n = 100,000); active = z-score of 3 or more in at least 2 runs
# CDC25B-CDK2 inh: primary biochemical HTRF screen for blockers of M-phase inducer phosphatase 2 binding to CDK2/cyclin A | P30305+P24941 | HTRF CDC25B-CDK2/CyclinA binding, anti-His/anti-Flag; active compounds read high | z-score (no concentration beside the values) | actives 0.72% (n = 94,000) | AID 1259370, 2018; in the data active = z-score above about 3.2
# An asterisk follows results filed as active; · = not tested or not shown. Sampled rows, rich in hits. Any-hit rate of the full collection: about 0.93%.
SMILES,HIV TAR-Tat,CDC25B-CDK2 inh
Cc1cccc(Nc2nc(-c3ccncc3)cs2)n1,2.5,-0.7
COc1ccc(C2CC(=O)N3CN(c4ccc(Cl)cc4)CSC3=C2C#N)c(OC)c1 (configuration not stated),0.43,6*
O=C(Nc1ccc2c(c1)OCO2)c1nccnc1CO,1.1,-0.88
COc1cccc2c1Oc1ncccc1N(C(=O)CCC(=O)O)C2,0.06,1.8
COCc1nn2c(=O)c(NC(=O)c3ccc(OC)c(OC)c3)cnc2s1,1.5,-1.5
COc1cc([C@@H]2c3cc4c(cc3[C@H](O)C3COC(=O)[C@@H]32)OCO4)cc(OC)c1OC (some centres not stated),2.1,-2
Cn1cc(S(=O)(=O)c2ccccc2)c(=O)c2cc(F)ccc21,21*,-1.6
COC(=O)c1cc(OC)c(OC)cc1NC(=O)C1=Cc2cc(OC)ccc2OC=C1,0.13,-1.8
COc1ccc(S(=O)(=O)N2CCN(c3cc(N(C)C)nc(C)n3)CC2)cc1,0.67,-0.62
Cc1ccc(C(=O)Nc2ccc(S(=O)(=O)O)c3cc(S(=O)(=O)O)cc(S(=O)(=O)O)c23)cc1NC(=O)c1cccc(NC(=O)Nc2cccc(C(=O)Nc3cc(C(=O)Nc4ccc(S(=O)(=O)O)c5cc(S(=O)(=O)O)cc(S(=O)(=O)O)c45)ccc3C)c2)c1,-11,4.7*
O=S(=O)(O)c1ccc2[nH]c(=S)sc2c1,·,-0.66
CNCCCCc1cnc(C)c2[nH]c3ccccc3c12,5*,·
O=C(Nc1ccc2snnc2c1)NC1CCCC1,1.5,2
CCOc1ccc(Br)cc1CNc1ccc2[nH]c(=O)[nH]c2c1,-4.5,7.5*
COc1ccc(N)cc1-n1c(C)ccc1C,10*,1.9
CNC(=O)C(C)n1sc2ccccc2c1=O (configuration not stated),1.8,-2.1
COc1ccc(-c2cc(-c3cccnc3)c(C#N)c(N)n2)cc1,3.2*,-0.24
Cc1ccc(C)n1-c1sccc1C(=O)NN,·,-1.6
C[C@@H]1O[C@@H](O[C@H]2[C@H](Oc3cc(O)c4c(=O)cc(-c5ccc(O)cc5)oc4c3)O[C@H](CO)[C@@H](O)[C@@H]2O)[C@H](O)[C@H](O)[C@H]1O,1.1,·
O=C(O[C@@H]1Cc2c(O)cc(O)cc2O[C@@H]1c1cc(O)c(O)c(O)c1-c1c([C@H]2Oc3cc(O)cc(O)c3C[C@H]2OC(=O)c2cc(O)c(O)c(O)c2)cc(O)c(O)c1O)c1cc(O)c(O)c(O)c1,29*,·
CCOc1ccc(N2CSC3=C(C#N)C(c4ccco4)CC(=O)N3C2)cc1 (configuration not stated),-1.8,5.1*
O=C1CSC(Cc2cccs2)=N1,·,-0.13
CC(=O)c1ccc(NC(=O)CSc2nnc(-c3ccc4ccccc4c3)n2C)cc1,·,6.9*
CCn1c2ccccc2c2cc(CN3CCN(S(C)(=O)=O)CC3)ccc21,0,0.07
CCOCCCNc1ncc2c(n1)CC(c1ccco1)CC2=O (configuration not stated),·,-0.75
SMILES,HIV TAR-Tat,CDC25B-CDK2 inh
C#CC[n+]1cccc2cc(O)ccc21,·,5.2*
O=C(CCCc1nnc2c(=O)n(-c3ccc(Cl)cc3)ccn12)N1CCN(c2ccccc2)CC1,0.29,·
Cc1nc(-c2ccc(S(=O)(=O)NCCCc3ccccc3)cc2)co1,0.5,·
O=C1c2ccccc2-c2onc3c(N4CCN(c5ccccc5F)CC4)cc(NCCO)c1c23,2.3,0.96
O=C(COc1ccc(F)cc1)NCC(c1ccco1)N1CCCC1 (configuration not stated),-0.45,-0.51
CC(=O)Nc1cccc(OCc2cc(=O)n3oc(C)cc3n2)c1,8.1*,-2
COc1cc(CNc2ccc3[nH]c(=O)[nH]c3c2)cc(Br)c1OCc1ccc(F)cc1,-2.9,7.2*
Cc1nn(-c2nc3ccc(Br)cc3s2)c2c1C(c1ccccc1F)CC(=O)N2 (configuration not stated),0.33,·
CN(C)CCCNc1cc(N(C)CCO)c2noc3c2c1C(=O)c1ccccc1-3,7*,-4
Cc1cccc(C2Nc3cccc4cccc(c34)N2)c1,4.3,0.56
CCOc1cc(CNc2ccc3[nH]c(=O)[nH]c3c2)cc(Br)c1OC,-0.04,6.1*
COc1cc(C2Nc3cccc4cccc(c34)N2)ccc1O,7.3*,0.77
CC1CCC(NC(=O)C2CCN(S(=O)(=O)c3ccc4[nH]c(=O)ccc4c3)CC2)CC1 (configuration not stated),2.8,·
O=C(Nc1cccnc1)c1ccc2cccc(O)c2n1,6.4*,·
CSc1nc(N)nc2sc3c(O)cc(=O)[nH]c3c12,11*,6.5
O=C(Nc1ccc(N2CCOCC2)c(Cl)c1)c1cccc(-n2cnnc2)n1,2,·
CCOC(=O)N1CCN(C(=O)CCS(=O)(=O)c2ccc3c(c2)CCN3C(=O)CC)CC1,0.77,·
Cc1cccc2c1Oc1nc(-c3ccc(C(C)C)cc3)[nH]c(=O)c1C2,-1,-2.4
Cc1ccc(-c2[nH]nc3nc(-c4ccc(O)c(O)c4)cc(C(=O)O)c23)cc1,20*,-0.27
CN(C)CCCNc1cc(N2CCCCC2)c2noc3c2c1C(=O)c1ccccc1-3,1.7,0.05
CCOC(=O)c1c(CN(C)C)n(C)c2cc(Br)c(O)c(CN(C)C)c12,0.3,0.42
Cc1cc2c(cc3c(=O)n(CCCC(=O)NC4CCCC4)nc(C)n32)o1,0.23,1.4
CCOC(=O)C1CCN(c2cc(NCCCC(=O)O)c3c4c(onc24)-c2ccccc2C3=O)CC1,24*,14*
N#CC1=C2SCN(c3cccc(Cl)c3)CN2C(=O)CC1c1ccccc1 (configuration not stated),-2,9.2*
COc1ccc(-c2nc(=S)c3c([nH]2)Oc2ccccc2C3)cc1O,1.3,10*
SMILES,HIV TAR-Tat,CDC25B-CDK2 inh
CCOc1cc(C2CC(=O)Nc3nc(SCc4ccccc4C)[nH]c(=O)c32)ccc1O (configuration not stated),1.8,-0.18
CSc1nnc(SCC(=O)N2CCC(C(F)(F)F)CC2)s1,·,0.86
Cn1c(=O)n(C)c2cc3c(cc21)nnn3Cc1ccccc1,1.5,-0.7
CCN1CCN(c2cc(N3CCCCC3)c3c4c(onc24)-c2ccccc2C3=O)CC1,-4.5,1.2
CN1CCN(CCCNC(=O)CCCN2C(=O)c3cccnc3Sc3ccccc32)CC1,0.92,·
Cc1nc(-c2ccccc2)c(-c2ccccc2)s1,1.7,-0.54
O=c1c2c(nc3cc(-c4ccccc4)[nH]n13)CCCC2,·,1
Oc1cc(O)c2c(c1)O[C@H](c1ccc(O)c(O)c1)[C@H](O)C2,24*,·
CCCCC12CN3CC(C)(CN(C1)C3c1ccc3c(c1)OCO3)C2=O (configuration not stated),2.3,-1.2
O=CC(C=Nc1ccc(Cl)cn1)[N+](=O)[O-] (configuration not stated),·,4.3*
COc1ccc(-c2noc(CC3CCCCC3)n2)cc1OC,1.6,16*
COc1ccc2ccccc2c1C1CC(=O)N2CN(Cc3ccccc3)CSC2=C1C#N (configuration not stated),1.6,5.4*
CCCS(=O)(=O)c1nc(S(=O)(=O)c2ccc(C)cc2)c(NCCCOC)s1,0.89,-2.4
Cc1c(C(=O)O)sc2ncnc(N3CCC(c4ccccc4)C3)c12 (configuration not stated),0.4,·
Oc1ccccc1CN(Cc1ccccc1)Cc1ccccc1,0.39,-0.68
O=C(O)CCC(=O)Nc1ncccc1OCc1ccc(Cl)c(Cl)c1,·,-1.7
Cc1cccc(NC(=O)c2cc3c(=O)n(C)c4ccccc4c3s2)n1,·,-0.15
COc1cccc(-c2nc(N)nc(SC)c2C#N)c1,·,-0.18

# Screening data as filed in PubChem BioAssay.
